# Experimental data reported in the supplement of paper PMC4466140.
# Experiments:
# Assay in all cases: SPOT peptide array binding signal intensity (averaged, normalized) (arbitrary units (background-subtracted, floor 0; scale differs between SH3 domains)); higher = stronger binding of the SH3 domain to the peptide
# [1] = target: CaNbp2
# Procedure, shortened: (§1)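 GST-fused SH3 domains from four yeast species were expressed in E. coli BL21(DE3), purified on glutathione Sepharose and incubated at 10 μg/ml overnight at 4°C in TBS-based blocking buffer on cellulose membranes carrying synthetic 15-mer peptides, with cysteines replaced by serines. Bound protein was detected with anti-GST antibody, an HRP anti-mouse secondary and luminol, then imaged and quantified with Genespotter. Binding signal is the normalized, background-subtracted spot intensity averaged over replicates, in arbitrary units that differ between domains.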
# [2] = target: CaRvs167
# Procedure, shortened: as §1
# [3] = target: CaRvs167-3
# Procedure, shortened: as §1
# [4] = target: CaSho1
# Procedure, shortened: as §1
# [5] = target: CaSla1-D1-D2
# Procedure, shortened: as §1
# [6] = target: CaSla1-D3
# Procedure, shortened: as §1
# [7] = target: ScAbp1
# Procedure, shortened: as §1
# [8] = target: ScBbc1
# Procedure, shortened: as §1
# [9] = target: ScBem1-D1
# Procedure, shortened: as §1
# [10] = target: ScBzz1-D1
# Procedure, shortened: as §1
# [11] = target: ScBzz1-D2
# Procedure, shortened: as §1
# [12] = target: ScCyk3
# Procedure, shortened: as §1
# [13] = target: ScFus1
# Procedure, shortened: as §1
# [14] = target: ScHof1
# Procedure, shortened: as §1
# [15] = target: ScHse1
# Procedure, shortened: as §1
# [16] = target: ScLsb1
# Procedure, shortened: as §1
# [17] = target: ScLsb2
# Procedure, shortened: as §1
# [18] = target: ScLsb3
# Procedure, shortened: as §1
# [19] = target: ScLsb4
# Procedure, shortened: as §1
# [20] = target: ScMyo3
# Procedure, shortened: as §1
# [21] = target: ScMyo5
# Procedure, shortened: as §1
# [22] = target: ScNbp2
# Procedure, shortened: as §1
# [23] = target: ScPex13
# Procedure, shortened: as §1
# [24] = target: ScRvs167
# Procedure, shortened: as §1
# [25] = target: ScSho1
# Procedure, shortened: as §1
# [26] = target: ScSla1-D1-D2
# Procedure, shortened: as §1
# [27] = target: ScSla1-D3
# Procedure, shortened: as §1
# [28] = target: SpAbp1-D1
# Procedure, shortened: as §1
# [29] = target: SpBbc1
# Procedure, shortened: as §1
# [30] = target: SpBzz1-D1
# Procedure, shortened: as §1
# [31] = target: SpBzz1-D2
# Procedure, shortened: as §1
# [32] = target: SpCyk3
# Procedure, shortened: as §1
# [33] = target: SpHof1
# Procedure, shortened: as §1
# [34] = target: SpHof1-2
# Procedure, shortened: as §1
# [35] = target: SpHof1-3
# Procedure, shortened: as §1
# [36] = target: SpHse1
# Procedure, shortened: as §1
# [37] = target: SpLsb1
# Procedure, shortened: as §1
# [38] = target: SpLsb4
# Procedure, shortened: as §1
# [39] = target: SpMyo1
# Procedure, shortened: as §1
# [40] = target: SpNbp2
# Procedure, shortened: as §1
# [41] = target: SpPex13
# Procedure, shortened: as §1
# [42] = target: SpRvs167
# Procedure, shortened: as §1
# [43] = target: SpSla1-D1-D2
# Procedure, shortened: as §1
# [44] = target: SpSla1-D3
# Procedure, shortened: as §1
binder,measurement,setting,value
SAPDIPPRSPNRNAH,SPOT peptide array binding signal intensity,[1],≤ 0
same,SPOT peptide array binding signal intensity,[2],321
same,SPOT peptide array binding signal intensity,[3],1
same,SPOT peptide array binding signal intensity,[4],≤ 0
same,SPOT peptide array binding signal intensity,[5],290
same,SPOT peptide array binding signal intensity,[6],≤ 0
same,SPOT peptide array binding signal intensity,[7],4.5
same,SPOT peptide array binding signal intensity,[8],35.8
same,SPOT peptide array binding signal intensity,[9],≤ 0
same,SPOT peptide array binding signal intensity,[10],≤ 0
same,SPOT peptide array binding signal intensity,[11],≤ 0
same,SPOT peptide array binding signal intensity,[12],≤ 0
same,SPOT peptide array binding signal intensity,[13],≤ 0
same,SPOT peptide array binding signal intensity,[14],≤ 0
same,SPOT peptide array binding signal intensity,[15],17.5
same,SPOT peptide array binding signal intensity,[16],763
same,SPOT peptide array binding signal intensity,[17],1090
same,SPOT peptide array binding signal intensity,[18],5380
same,SPOT peptide array binding signal intensity,[19],936
same,SPOT peptide array binding signal intensity,[20],≤ 0
same,SPOT peptide array binding signal intensity,[21],≤ 0
same,SPOT peptide array binding signal intensity,[22],57
same,SPOT peptide array binding signal intensity,[23],130
same,SPOT peptide array binding signal intensity,[24],1360
same,SPOT peptide array binding signal intensity,[25],13.5
same,SPOT peptide array binding signal intensity,[26],134
same,SPOT peptide array binding signal intensity,[27],≤ 0
same,SPOT peptide array binding signal intensity,[28],≤ 0
same,SPOT peptide array binding signal intensity,[29],3.5
same,SPOT peptide array binding signal intensity,[30],≤ 0
same,SPOT peptide array binding signal intensity,[31],≤ 0
same,SPOT peptide array binding signal intensity,[32],≤ 0
same,SPOT peptide array binding signal intensity,[33],0.75
same,SPOT peptide array binding signal intensity,[34],≤ 0
same,SPOT peptide array binding signal intensity,[35],1
same,SPOT peptide array binding signal intensity,[36],12
same,SPOT peptide array binding signal intensity,[37],540
same,SPOT peptide array binding signal intensity,[38],6620
same,SPOT peptide array binding signal intensity,[39],≤ 0
same,SPOT peptide array binding signal intensity,[40],59.5
same,SPOT peptide array binding signal intensity,[41],≤ 0
same,SPOT peptide array binding signal intensity,[42],1600
same,SPOT peptide array binding signal intensity,[43],≤ 0
same,SPOT peptide array binding signal intensity,[44],≤ 0
